Source: PMC4336329 (PLoS ONE, 2015)
Screen size: about 310,000 compounds; about 14,000 (4.5%) showed an effect of 50% or more. The effect is printed as a negative number. This is one part of a sample in which strong results are shown more often than they occur.

target: human ether-à-go-go-related gene (hERG) potassium channel (human, UniProt Q12809); assay: primary screen, population patch clamp on CHO cells stably expressing hERG; higher = less effect of the substance
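Also: peak tail current of the secondary pulse compared with the same well before compound.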

human ether-à-go-go-related gene (hERG) potassium channel, sequence (Q12809 whole entry, looked up): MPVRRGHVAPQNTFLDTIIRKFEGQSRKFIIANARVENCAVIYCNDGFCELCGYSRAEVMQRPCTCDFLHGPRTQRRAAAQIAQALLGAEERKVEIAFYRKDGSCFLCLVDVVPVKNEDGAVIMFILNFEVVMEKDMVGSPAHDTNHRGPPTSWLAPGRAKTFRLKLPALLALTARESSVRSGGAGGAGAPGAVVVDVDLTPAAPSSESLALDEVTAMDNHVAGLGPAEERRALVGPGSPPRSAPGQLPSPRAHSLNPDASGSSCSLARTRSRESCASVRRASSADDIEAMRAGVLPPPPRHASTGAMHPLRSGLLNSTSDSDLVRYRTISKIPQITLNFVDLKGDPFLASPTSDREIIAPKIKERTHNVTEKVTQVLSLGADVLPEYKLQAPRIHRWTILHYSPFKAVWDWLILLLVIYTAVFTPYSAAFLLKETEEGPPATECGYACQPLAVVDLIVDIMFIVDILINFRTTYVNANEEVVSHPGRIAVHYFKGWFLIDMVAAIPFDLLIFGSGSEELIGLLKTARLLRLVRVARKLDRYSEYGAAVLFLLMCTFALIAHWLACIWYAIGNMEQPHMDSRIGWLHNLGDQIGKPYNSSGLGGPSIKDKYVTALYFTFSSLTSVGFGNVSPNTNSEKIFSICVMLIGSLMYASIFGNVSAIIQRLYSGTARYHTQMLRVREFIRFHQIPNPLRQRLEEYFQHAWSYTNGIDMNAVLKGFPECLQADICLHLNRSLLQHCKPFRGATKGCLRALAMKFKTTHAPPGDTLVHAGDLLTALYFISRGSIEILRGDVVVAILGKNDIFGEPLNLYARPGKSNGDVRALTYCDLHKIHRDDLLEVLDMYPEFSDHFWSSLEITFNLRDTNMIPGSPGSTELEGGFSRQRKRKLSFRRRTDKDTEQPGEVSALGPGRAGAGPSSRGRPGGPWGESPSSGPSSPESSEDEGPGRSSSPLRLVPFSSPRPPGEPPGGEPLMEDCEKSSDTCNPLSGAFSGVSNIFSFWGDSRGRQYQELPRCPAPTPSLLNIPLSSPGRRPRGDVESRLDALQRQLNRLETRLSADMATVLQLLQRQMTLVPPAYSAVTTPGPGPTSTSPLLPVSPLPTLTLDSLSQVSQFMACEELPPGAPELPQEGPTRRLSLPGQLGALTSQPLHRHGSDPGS

Compared with `CCCc1c(C(=O)NNc2cc(C(F)(F)F)ccc2Cl)cnn1-c1ccccc1`, `COc1ccc(/C(=N\O)c2ncc(C(F)(F)F)cc2Cl)cc1` is lower in “hERG current change (%, negative = inhibition) at 10uM” value: 0.78% for the first, -3.33% for the second.

Going from `Cc1ccc(C)c(NC(=O)C2C3CCCC2C3c2ccccc2)c1` (stereo not shown) to `CCOC(=O)c1ccccc1NC(=O)c1cccc([N+](=O)[O-])c1`, the “hERG current change (%, negative = inhibition) at 10uM” value rises from 6.75% to 12.5%.

Compared with `CCN1CCN(S(=O)(=O)c2ccc3c(c2)NC(=O)CS3)CC1`, `CN1CCN(S(=O)(=O)c2ccc3c(c2)NC(=O)CS3)CC1` is lower in “hERG current change (%, negative = inhibition) at 10uM” value: 19.9% for the first, 13.3% for the second.

Going from `CC1CC(C)CN(CCCNC(=O)CN2C(=O)CSc3ccc(S(=O)(=O)N4CCOCC4)cc32)C1` (stereo not shown) to `CC1CC(C)CN(CCCNC(=O)CN2C(=O)CSc3ccc(S(=O)(=O)N4CCCCC4)cc32)C1` (stereo not shown), the “hERG current change (%, negative = inhibition) at 10uM” value falls from 15.8% to -50.2%.

First: CC1CCN(S(=O)(=O)c2ccc3c(c2)N(CC(=O)NCCCN2CCCC(C)C2)C(=O)CS3)CC1 (stereo not shown)
Second: CC1CCN(S(=O)(=O)c2ccc3c(c2)N(CC(=O)NCCCN2CC(C)CC(C)C2)C(=O)CS3)CC1 (stereo not shown)
The “hERG current change (%, negative = inhibition) at 10uM” value of the first is higher: -20.6% for the first, -66.2% for the second.

Going from `CC1CCN(S(=O)(=O)c2ccc3c(c2)NC(=O)CS3)CC1` to `CCC1CCCCN1CCCNC(=O)CN1C(=O)CSc2ccc(S(=O)(=O)N3CCC(C)CC3)cc21` (stereo not shown), the “hERG current change (%, negative = inhibition) at 10uM” value rises from -52.2% to -9.76%.

Compared with `CC1CCCN(CCCNC(=O)CN2C(=O)CSc3ccc(S(=O)(=O)N4CCOCC4)cc32)C1` (stereo not shown), `O=C(O)c1c2c(nc3ccc(S(=O)(=O)N4CCC(C(=O)NC5CCCC5)CC4)cc13)CCCCC2` is lower in “hERG current change (%, negative = inhibition) at 10uM” value: 19.5% for the first, 9.65% for the second.

First: COc1ccc(N(CC(=O)NCCSc2ccccn2)S(=O)(=O)c2ccc(C)cc2)cc1OC
Second: CCOc1ccccc1NC(=O)CCNS(=O)(=O)c1ccccc1
The “hERG current change (%, negative = inhibition) at 10uM” value of the first is lower: -17.7% for the first, 17.6% for the second.

Going from `Cc1ccc(C2=Nc3ccccc3N=C(c3ccc([N+](=O)[O-])cc3)C2)c(O)c1` to `N#Cc1cc2[nH]c3ccccc3c2[n+](-c2ccc([N+](=O)[O-])cc2)c1N.[Cl-]`, the “hERG current change (%, negative = inhibition) at 10uM” value falls from -3.53% to -65.1%.

Compared with `COc1ccc([C@@H]2CC(=O)c3c(O)cc(O)cc3O2)cc1O`, `COc1ccc(OC)c(N2Cc3ccccc3C2)c1` is higher in “hERG current change (%, negative = inhibition) at 10uM” value: 5.19% for the first, 12% for the second.

Compared with `c1ccc(-n2nnc3cnccc32)cc1`, `c1ccc(Cn2nnc3cnccc32)cc1` is lower in “hERG current change (%, negative = inhibition) at 10uM” value: 12% for the first, 2.3% for the second.

Going from `c1ccc(-n2c(Cc3cccnc3)nc3cnccc32)cc1` to `CC(C)Cn1c(SCC(=O)N2CCN(C(=O)c3ccco3)CC2)nc2ccccc2c1=O`, the “hERG current change (%, negative = inhibition) at 10uM” value falls from -50.5% to -73.2%.

First: COc1ccc(NC(=O)N(CCCN2CCOCC2)Cc2cccnc2)c(OC)c1
Second: COc1cc(C)c(Br)cc1S(=O)(=O)NCCN1CCOCC1
The “hERG current change (%, negative = inhibition) at 10uM” value of the first is lower: 5.99% for the first, 12.5% for the second.

First: CCOC(=O)c1cc2[nH]c3ccccc3c2[n+](-c2ccc([N+](=O)[O-])cc2)c1C.[Cl-]
Second: CCOC(=O)c1cc2[nH]c3ccccc3c2[n+](-c2ccc([N+](=O)[O-])cc2)c1N.O=C([O-])C(F)(F)F
The “hERG current change (%, negative = inhibition) at 10uM” value of the first is lower: -77.8% for the first, -58.4% for the second.

Compared with `Nc1[nH]c2cc([N+](=O)[O-])ccc2c1-c1ccccn1`, `Cc1[nH]c2ccccc2c1/C=N/Nc1ccc([N+](=O)[O-])cc1` is lower in “hERG current change (%, negative = inhibition) at 10uM” value: 20.1% for the first, 3.95% for the second.

First: CCOC(=O)c1csc(N)c1-c1ccc([N+](=O)[O-])cc1
Second: CCOC(=O)c1cc(=O)[nH]c2ccccc12
The “hERG current change (%, negative = inhibition) at 10uM” value of the first is lower: 6.52% for the first, 19% for the second.

First: CCOC(=O)c1ccc(-c2ccc3[nH]c4ccccc4c(=O)c3c2)cc1F
Second: CCOC(=O)c1cnc(COc2ccccc2Cl)[nH]c1=O
The “hERG current change (%, negative = inhibition) at 10uM” value of the first is lower: 13% for the first, 16% for the second.

First: Cc1c(Cl)cccc1NC(=O)c1cc(-c2ccco2)on1
Second: CCCn1c(SCC(=O)N2CCN(C(=O)c3ccco3)CC2)nc2ccccc2c1=O
The “hERG current change (%, negative = inhibition) at 10uM” value of the first is higher: -0.802% for the first, -82.8% for the second.

First: N#CC(C#N)=CN=c1ccn(Cc2ccc(Cl)cc2Cl)cc1
Second: O=C1c2oc3ccc(Cl)cc3c(=O)c2C(c2cccc(Br)c2)N1CCO (stereo not shown)
The “hERG current change (%, negative = inhibition) at 10uM” value of the first is higher: 7.39% for the first, -13.1% for the second.

Compared with `O=c1cc[nH]c2c(C(F)(F)F)cccc12`, `CCn1c(SCC(=O)N2CCCC2)nc2ccccc2c1=O` is lower in “hERG current change (%, negative = inhibition) at 10uM” value: -0.945% for the first, -23% for the second.

Compared with `CCC(C)(C)NC(=O)Cn1c(-c2ccc(C)cc2)noc1=O`, `C/C=C(/C)C(=O)O[C@H]1[C@@H](O)c2c(ccc3ccc(=O)oc23)OC1(C)C` is lower in “hERG current change (%, negative = inhibition) at 10uM” value: 13.5% for the first, 3.92% for the second.

Compared with `CC12CCC(C(=O)Nc3ccccc3Cl)([C@H](Br)C1=O)C2(C)C` (stereo partly shown), `CC(C)Cn1c(SCC(=O)N2CCCCC2)nc2ccccc2c1=O` is lower in “hERG current change (%, negative = inhibition) at 10uM” value: 15.9% for the first, -24.7% for the second.

First: C/C=C(/C)C(=O)OC1c2c(ccc3ccc(=O)oc23)OC(C)(C)C1OC(=O)/C(C)=C\C (stereo not shown)
Second: C/C=C(/C)C(=O)O[C@@H]1c2c(ccc3ccc(=O)oc23)OC(C)(C)[C@@H]1OC(=O)/C(C)=C\C
The “hERG current change (%, negative = inhibition) at 10uM” value of the first is lower: -12.3% for the first, -8.07% for the second.

Compared with `CC(=O)OC1c2c(ccc3ccc(=O)oc23)OC(C)(C)C1OC(=O)CC(C)C` (stereo not shown), `CC(=O)O[C@@H]1[C@H](OC(=O)CC(C)C)c2c(ccc3ccc(=O)oc23)OC1(C)C` is lower in “hERG current change (%, negative = inhibition) at 10uM” value: -30.4% for the first, -67.2% for the second.

First: C/C=C(/C)C(=O)O[C@@H]1[C@H](OC(=O)C=C(C)C)c2c(ccc3ccc(=O)oc23)OC1(C)C
Second: C/C=C(/C)C(=O)O[C@@H]1[C@H](OC(C)=O)c2c(ccc3ccc(=O)oc23)OC1(C)C
The “hERG current change (%, negative = inhibition) at 10uM” value of the first is higher: -0.258% for the first, -36% for the second.

Compared with `C/C=C(\C)C(=O)OC1c2c(ccc3ccc(=O)oc23)OC(C)(C)C1OC(C)=O` (stereo not shown), `C/C=C(/C)C(=O)OC1c2c(ccc3ccc(=O)oc23)OC(C)(C)C1OC(C)=O` (stereo not shown) is higher in “hERG current change (%, negative = inhibition) at 10uM” value: -72.5% for the first, -71.8% for the second.

Going from `CC(=O)c1cccc(NC(=O)C(CC(C)C)NC(=O)C2CCCCC2)c1` (stereo not shown) to `CC(C)Cn1c(SCC(=O)N2CCOCC2)nc2ccccc2c1=O`, the “hERG current change (%, negative = inhibition) at 10uM” value falls from -4.77% to -5.9%.

For `O=C(CSc1nc2ccccc2n1CC(=O)N1CCCC1)N1CCN(C(=O)c2ccco2)CC1`, the “hERG current change (%, negative = inhibition) at 10uM” value was -0.921%.
